The values below come from the OligoGym collection.
Also: reference of the scale not given here.

The target of one experiment is CCL13. Put plainly: pooled miR-30 sensor sort-seq; sequence = guide strand. The conditions noted are these: shRNA.
Take TTACTTAACACATAGTACATTT: the sensor-assay potency score (higher = more potent) is -1.04.

In turn, ATTCTGGACCCACTTCTCCTTT yielded a sensor-assay potency score (higher = more potent) of -1.22.

Sequence TCTGAAGATGACAGCCTTCTGG came in with a sensor-assay potency score (higher = more potent) of -0.807.

Another experiment has as its target CCL23. The experiment is described as above. The conditions noted are these: shRNA.
The sequence TCATGAACTCTGTCTCTGCATC came in with a sensor-assay potency score (higher = more potent) of -0.664.

Turning to TTCAAAGTAACTCTCCAGGAGT, the sensor-assay potency score (higher = more potent) is -0.524.

Sequence TTTGACATCATGAACTCTGTCT displayed a sensor-assay potency score (higher = more potent) of 0.483.

Turning to TCTGCATCTTTTGTGACCCGGG, the sensor-assay potency score (higher = more potent) was -0.271.

Sequence TTGGAGCACTCGCTGTTCGTTT registered a sensor-assay potency score (higher = more potent) of -0.72.

With TCTCACGCAAACCTGAACTTGC, the sensor-assay potency score (higher = more potent) is -0.191.

Turning to TCCAAGGGCAGTAACAAGCATG, the sensor-assay potency score (higher = more potent) is -1.61.

TGAACTTGCTTATCACTGGGGT registered a sensor-assay potency score (higher = more potent) of 0.574.

TGAACTCTGTCTCTGCATCTTT showed a sensor-assay potency score (higher = more potent) of -0.137.

The sequence TCTGTCTCTGCATCTTTTGTGA gave a sensor-assay potency score (higher = more potent) of -0.455.

Turning to TAGTAGCATGGAATCTGTCCAG, the sensor-assay potency score (higher = more potent) is -0.782.

For the sequence AGTAGCATGGAATCTGTCCAGA, the sensor-assay potency score (higher = more potent) was -1.79.

The target in the next experiment is CCL26. Described as above. Particulars: shRNA.
TTTTGGTAGTGAATATCACAGC: the sensor-assay potency score (higher = more potent) was -0.793.

With TGGATGGGTACAGACTTTCTTG, the sensor-assay potency score (higher = more potent) is -1.49.

The sequence TCTTTTGGTAGTGAATATCACA showed a sensor-assay potency score (higher = more potent) of -1.4.

Take TAGTGAATATCACAGCCCGCTG: the sensor-assay potency score (higher = more potent) was -1.27.

Take TTGTGGCTGTATTGGAAGCAGC: the sensor-assay potency score (higher = more potent) is -1.27.

As to TTCTTGCCTCTTTTGGTAGTGA, the sensor-assay potency score (higher = more potent) was -0.89.

With TTGGTAGTGAATATCACAGCCC, the sensor-assay potency score (higher = more potent) is -0.403.

TTGGATATGTCACTCCCACGTG registered a sensor-assay potency score (higher = more potent) of -0.51.

On to TAGCTTCGCACCCAGGTCCAGG, for which the sensor-assay potency score (higher = more potent) was -1.45.

Sequence TATTGGAAGCAGCAGGTCTTGG came in with a sensor-assay potency score (higher = more potent) of -1.48.

The target of the next experiment is CCL28. The description is as above. The conditions noted are these: shRNA.
ACACATATTCACTCTTTCCAGG returned a sensor-assay potency score (higher = more potent) of -1.19.

For TGATGTGAAACCTCCGTGCAAC, the sensor-assay potency score (higher = more potent) was -1.14.

The sequence TTCTTCTGCGCTTGACATGAAG came in with a sensor-assay potency score (higher = more potent) of -1.32.

Sequence TTGCACTTTCATCCACTGCTTA displayed a sensor-assay potency score (higher = more potent) of -0.197.

In the case of AATATGATGTGAAACCTCCGTG, the sensor-assay potency score (higher = more potent) was determined as 0.282.

Consider TTTCTTGGCAGCTTGCACTTTC, for which the sensor-assay potency score (higher = more potent) was found to be 0.0736.

Regarding TGCACTTTCATCCACTGCTTAA, the sensor-assay potency score (higher = more potent) is -1.51.

Consider TTAACAGTATGGTTGTGCGGGC, for which the sensor-assay potency score (higher = more potent) is -0.737.

As to TTGCCATGGTGTTTCTTCCTGT, the sensor-assay potency score (higher = more potent) was -0.322.

TCCTGTGGCAAACATTTCCTTT returned a sensor-assay potency score (higher = more potent) of -1.54.

ATATGATGTGAAACCTCCGTGC yielded a sensor-assay potency score (higher = more potent) of -0.448.

TTTTCTTGGCAGCTTGCACTTT registered a sensor-assay potency score (higher = more potent) of -0.496.

Another experiment concerns the target CCNA1. Described as above. The conditions noted are these: shRNA.
With TTGCTTGCTGAGGTCGATGGGG, the sensor-assay potency score (higher = more potent) is -0.835.

Turning to TATATCTCTTCATATTTCGAAG, the sensor-assay potency score (higher = more potent) was -1.14.

The sequence TTTTGTGTATGTATCATCGGTG registered a sensor-assay potency score (higher = more potent) of 0.2.
